Results filed as inconclusive are left out. The source made the active and inactive calls. The calls were made as follows, unless noted: active = hit-call score of the fitted dose curve at least 0.9, where 1 is the maximum; inactive = score below 0.9.

A short description of experiment [1]: ATG_NFI_CIS: Attagene CIS-FACTORIAL HepG2 Assay for human Nuclear Factor I (NFI) (AID 2282989). Conditions: HepG2 cis-regulatory reporter, NFI response element transcription; actives raise or lower the signal. The method in brief:
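Reporter transcription driven by endogenous transcription factors in HepG2 cells; 24 h treatment. Quantitation by labelled RT-PCR fragments on capillary electrophoresis, gain- or loss-of-signal relative to DMSO.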

The target in experiment [2] is Myc proto-oncogene protein (Homo sapiens) (UniProt P01106). Put plainly: ATG_Myc_CIS: Attagene CIS-FACTORIAL HepG2 Assay for human Myelocytomatosis (Myc) Proto-Oncogene Transcription Factor (AID 2282990). The following applies: HepG2, Attagene cis-reporter transcription factor activity; actives raise or lower the signal. In short, it runs like this: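 DMSO-normalised, bidirectionally fitted reporter mRNA signal. HepG2 cells transfected with cis reporter constructs, treated 24 h; transcripts detected by RT-PCR, 6-FAM primer extension and CE.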

Experiment [3] can be described thus: ATG_NF_kB_CIS: Attagene CIS-FACTORIAL HepG2 Assay for human Nuclear Factor Kappa B (NF-kB) (AID 2282991). Conditions: HepG2 Attagene cis-factorial NF-kB reporter mRNA; actives raise or lower the signal. In short, it runs like this: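 Read-out: reporter transcript levels quantified by RT-PCR plus capillary electrophoresis of 6-FAM-labelled, HpaI-cut fragments. Transfected HepG2 cells, 24 h compound exposure, endogenous NF-kB-driven cis element; gain or loss scored versus DMSO.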

Experiment [4] in a line: ATG_Oct_MLP_CIS: Attagene CIS-FACTORIAL HepG2 Assay for human Octamer-Binding Transcription Factor (Oct) (AID 2282993). Conditions: HepG2 Attagene cis-factorial Oct reporter, mRNA; actives raise or lower the signal. The method in brief:
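Transfected HepG2 cells, 24 h treatment. Reporter mRNA quantified by RT-PCR–capillary electrophoresis; bidirectional fitting against DMSO.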

In experiment [5] the target is Cellular tumor antigen p53 (Homo sapiens) (UniProt P04637). Kind of experiment: ATG_p53_CIS: Attagene CIS-FACTORIAL HepG2 Assay for human p53 Transcription Factor (AID 2282994). Conditions: HepG2 p53 cis-element reporter, Attagene mRNA; actives raise or lower the signal. In short, it runs like this: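 HepG2 cells transiently transfected with cis-regulated multiple reporter transcription units, dosed 24 h. Reporter mRNA measured by RT-PCR, 6-FAM primer extension, HpaI digestion and capillary electrophoresis; bidirectional fit relative to DMSO.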

Experiment [6] has as its target Peroxisome proliferator-activated receptor gamma (Homo sapiens) (UniProt P37231). Put plainly: ATG_PPARg_TRANS: Attagene TRANS-FACTORIAL HepG2 Assay for human Peroxisome Proliferator-activated Receptor-gamma (PPARg) (AID 2283007; active = hit-call score of the fitted dose curve at least 0.9, where 1 is the maximum). In short, it runs like this:
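Read-out: reporter mRNA induction, detected by fluorescence after RT-PCR and capillary electrophoresis. Transiently transfected human HepG2 liver cells carrying a chimeric NR-Gal4 construct were dosed for 24 h; activity was fitted upward relative to DMSO.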

For experiment [7], the target named is Nuclear receptor subfamily 1 group I member 2 (Homo sapiens) (UniProt O75469). Put plainly: ATG_PXR_TRANS: Attagene TRANS-FACTORIAL HepG2 Assay for human Pregnane X Receptor (PXR) (AID 2283008; active = hit-call score of the fitted dose curve at least 0.9, where 1 is the maximum). The method in brief: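 HepG2 cells transiently transfected with GAL4-UAS reporter units and PXR-Gal4 chimera, exposed 24 h. Reporter mRNA quantified by RT-PCR, fluorescent labelling, HpaI digestion and capillary electrophoresis; gain of signal vs DMSO.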

Experiment [8] addresses human Retinoic Acid Receptor beta (RARb), RARB (gene 5915) (UniProt P10826). Put plainly: ATG_RARb_TRANS: Attagene TRANS-FACTORIAL HepG2 Assay for human Retinoic Acid Receptor beta (AID 2283004; active = hit-call score of the fitted dose curve at least 0.9, where 1 is the maximum). The method in brief:
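HepG2 cells were transiently transfected with GAL4-UAS reporter units that report activity of exogenous chimeric NR-Gal4 proteins, then exposed to compound for 24 h. Reporter mRNA was quantified by RT-PCR with capillary electrophoresis fluorescence, as gain of signal over DMSO.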

For experiment [9], the target named is Retinoic acid receptor alpha (Homo sapiens) (UniProt P10276). Put plainly: ATG_RARa_TRANS: Attagene TRANS-FACTORIAL HepG2 Assay for human Retinoic Acid Receptor alpha (RARa) (AID 2283005; active = hit-call score of the fitted dose curve at least 0.9, where 1 is the maximum). The method in brief: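 HepG2 cells transiently transfected with multiple reporter units expressing chimeric RARα-GAL4 fusion, with GAL4-UAS-driven reporters. After 24 h compound exposure, reporter mRNA induction quantified by RT-PCR and capillary electrophoresis with fluorescent labeling; gain-of-signal fitted relative to DMSO control.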

Experiment [10] concerns the target human Retinoic Acid Receptor gamma (RARg), RARG (gene 5916) (UniProt P13631). Kind of experiment: ATG_RARg_TRANS: Attagene TRANS-FACTORIAL HepG2 Assay for human Retinoic Acid Receptor gamma (RARg) (AID 2283009; active = hit-call score of the fitted dose curve at least 0.9, where 1 is the maximum). In short, it runs like this: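 HepG2 transiently transfected with GAL4-UAS reporter units and chimeric NR-Gal4 constructs; 24 h compound exposure. Reporter mRNA quantified by RT-PCR, FAM labeling, HpaI digestion and capillary electrophoresis; gain-of-signal versus DMSO.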

Experiment [11] has as its target human RAR-related Orphan Receptor beta (RORb), RORB (gene 6096) (UniProt Q92753). Put plainly: ATG_RORb_TRANS: Attagene TRANS-FACTORIAL HepG2 Assay for human RAR-related Orphan Receptor beta (RORb) (AID 2283010; active = hit-call score of the fitted dose curve at least 0.9, where 1 is the maximum). The method in brief:
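HepG2 cells transiently transfected with GAL4-UAS reporter units expressing chimeric NR-Gal4 protein; reporter mRNA measured 24 h after dosing by RT-PCR, 6-FAM labelling and capillary electrophoresis. Gain-of-signal fitted relative to DMSO baseline.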

Experiment [12] in a line: ATG_NRF2_ARE_CIS: Attagene CIS-FACTORIAL HepG2 Assay for human Nuclear Factor Erythroid 2 Related Factor 2 (NFR2) response to Antioxidant Response Elements (ARE) (AID 2282992).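 As to AC50: reporter mRNA level measured by RT-PCR and capillary electrophoresis fluorescence.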 Conditions: HepG2 Attagene ARE/NRF2 reporter, transcription factor activity; actives raise or lower the signal. The method in brief: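 HepG2 cells transiently transfected with multiplexed cis-element reporter constructs, 24 h after chemical dosing; reporter mRNA quantified by RT-PCR, fluorescent primer extension, HpaI digestion and capillary electrophoresis. Bidirectional fit relative to DMSO.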

For experiment [13], the target named is human Peroxisome Proliferator-activated Receptor alpha (PPARa), PPARA (gene 5465) (UniProt Q07869). Kind of experiment: ATG_PPARa_TRANS: Attagene TRANS-FACTORIAL HepG2 Assay for human Peroxisome Proliferator-activated Receptor alpha (PPARa) (AID 2283001; active = hit-call score of the fitted dose curve at least 0.9, where 1 is the maximum). The method in brief: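 Gain-of-signal endpoint: reporter mRNA induction relative to DMSO, detected by fluorescent RT-PCR and capillary electrophoresis. HepG2 cells transiently carried GAL4-UAS-driven reporter units plus NR-Gal4 fusion; exposure lasted 24 h.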

Experiment [14] is described as follows: BSK_3C_TissueFactor: BioMAP Diversity Plus: 3C Assay for Tissue Factor Biomarker Activity (AID 2282997). The following applies: BioMAP 3C HUVEC, tissue factor biomarker readout; actives raise or lower the signal. The method in brief: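 HUVEC were treated 24 h, then surface tissue factor measured by ELISA and fitted bidirectionally against DMSO. Parallel SRB total-protein staining assessed overt cytotoxicity at the same time point.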

Experiment [15] is described as follows: BSK_3C_uPAR: BioMAP Diversity Plus: 3C Assay for Urokinase-type plasminogen activator receptor (uPAR) Biomarker Activity (AID 2282998). The following applies: BioMAP 3C HUVEC, uPAR biomarker ELISA; actives raise or lower the signal. The method in brief: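 Readout: ELISA for surface uPAR. System: human umbilical vein endothelial primary cells, 24 h after chemical exposure. Analysis: bidirectional fit, DMSO baseline.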
On the technique in general: An ELISA detects its analyte on a solid surface through an enzyme-linked reagent.

A short description of experiment [16]: BSK_3C_VCAM1: BioMAP Diversity Plus: 3C Assay for Vascular cell adhesion molecule 1 (VCAM1) Biomarker Activity (AID 2282999). The following applies: BioMAP 3C HUVEC, VCAM1 ELISA, cytokine-stimulated; actives raise or lower the signal. The method in brief: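 Human umbilical vein endothelial cells were dosed with compound for 24 h, after which cell-surface VCAM-1 was quantified by ELISA. Bidirectional curve fitting used DMSO as negative control and activity baseline.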

Experiment [17] in a line: BSK_4H_Eotaxin3: BioMAP Diversity Plus: 4H Assay for Eotaxin 3 Biomarker Activity (AID 2283000).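 Also: CCL26 protein level quantified by ELISA in parallel with SRB cytotoxicity check.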 The following applies: primary human endothelial cells (HUVEC); actives raise or lower the signal. The method in brief: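 Eotaxin-3 (CCL26) levels were measured by ELISA in HUVEC primary cultures 24 h post-dosing. Gain or loss of signal was fitted in both directions, with DMSO serving as baseline and negative control.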

Read-out in experiment [18]: Intercellular Adhesion Molecule 1 (ICAM1), ICAM1 (gene 3383)
Kind of experiment: BSK_3C_ICAM1: BioMAP Diversity Plus: 3C Assay for Intercellular Adhesion Molecule 1 (ICAM1) Biomarker Activity (AID 2283003). Conditions: primary human endothelial cells (HUVEC); actives raise or lower the signal. In short, it runs like this: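 HUVEC primary cells stimulated under 3C conditions; ICAM1 measured by ELISA 24 h after compound dosing. Curves fitted bidirectionally against the DMSO baseline. Overt cytotoxicity checked by SRB staining of parallel cultures.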

Experiment [19] is described as follows: BSK_3C_Proliferation: Cell Proliferation Assessment in the BioMAP Diversity Plus: 3C Assay (AID 2283006). The following applies: primary human endothelial cells (HUVEC). In short, it runs like this:
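Subconfluent HUVEC (3C system) cultured with chemical; relative cell number read at 48 h by sulforhodamine B total-protein staining (0.1% SRB after 10% TCA fixation, 560 nm). Bidirectional fit relative to DMSO.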

Experiment [20] has as its target human Peroxisome Proliferator-activated Receptor delta (PPARd), PPARD (gene 5467) (UniProt Q03181). Kind of experiment: ATG_PPARd_TRANS: Attagene TRANS-FACTORIAL HepG2 Assay for human Peroxisome Proliferator-activated Receptor delta (PPARd) (AID 2283002; active = hit-call score of the fitted dose curve at least 0.9, where 1 is the maximum). The method in brief: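 Measured quantity: GAL4-UAS reporter transcript induction in HepG2 after 24 h chemical dosing, with NR-Gal4 chimeras supplied by transient transfection. Detection by RT-PCR and capillary electrophoresis; upward fit against DMSO.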

Sequence of Peroxisome proliferator-activated receptor gamma (Homo sapiens) (P37231 whole entry, looked up, the tested form may be a part): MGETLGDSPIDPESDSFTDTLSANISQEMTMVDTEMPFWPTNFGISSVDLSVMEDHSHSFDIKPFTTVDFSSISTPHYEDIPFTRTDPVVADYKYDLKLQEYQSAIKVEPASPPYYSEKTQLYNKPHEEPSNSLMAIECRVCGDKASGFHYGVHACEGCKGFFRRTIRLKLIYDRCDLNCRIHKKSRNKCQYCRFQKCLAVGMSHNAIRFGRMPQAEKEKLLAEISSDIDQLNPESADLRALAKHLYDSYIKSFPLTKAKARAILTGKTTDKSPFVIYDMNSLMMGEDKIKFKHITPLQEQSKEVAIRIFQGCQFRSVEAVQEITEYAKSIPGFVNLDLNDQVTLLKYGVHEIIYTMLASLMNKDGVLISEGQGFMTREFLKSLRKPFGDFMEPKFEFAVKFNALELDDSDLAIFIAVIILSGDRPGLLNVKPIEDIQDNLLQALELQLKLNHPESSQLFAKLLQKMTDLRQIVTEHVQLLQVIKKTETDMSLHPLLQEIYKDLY
Sequence of Cellular tumor antigen p53 (Homo sapiens) (P04637 whole entry, looked up): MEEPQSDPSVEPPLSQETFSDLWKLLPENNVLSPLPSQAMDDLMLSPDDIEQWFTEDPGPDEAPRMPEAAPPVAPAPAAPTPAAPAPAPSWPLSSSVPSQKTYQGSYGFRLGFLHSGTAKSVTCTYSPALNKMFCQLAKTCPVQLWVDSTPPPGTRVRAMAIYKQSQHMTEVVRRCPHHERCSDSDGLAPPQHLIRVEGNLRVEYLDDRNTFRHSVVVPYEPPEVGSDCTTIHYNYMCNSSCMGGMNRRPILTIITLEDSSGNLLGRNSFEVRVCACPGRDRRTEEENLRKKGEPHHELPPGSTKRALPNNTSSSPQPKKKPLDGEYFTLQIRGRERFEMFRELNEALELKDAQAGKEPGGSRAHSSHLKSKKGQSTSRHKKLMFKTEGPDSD
Sequence of Nuclear receptor subfamily 1 group I member 2 (Homo sapiens) (O75469 whole entry, looked up, the tested form may be a part): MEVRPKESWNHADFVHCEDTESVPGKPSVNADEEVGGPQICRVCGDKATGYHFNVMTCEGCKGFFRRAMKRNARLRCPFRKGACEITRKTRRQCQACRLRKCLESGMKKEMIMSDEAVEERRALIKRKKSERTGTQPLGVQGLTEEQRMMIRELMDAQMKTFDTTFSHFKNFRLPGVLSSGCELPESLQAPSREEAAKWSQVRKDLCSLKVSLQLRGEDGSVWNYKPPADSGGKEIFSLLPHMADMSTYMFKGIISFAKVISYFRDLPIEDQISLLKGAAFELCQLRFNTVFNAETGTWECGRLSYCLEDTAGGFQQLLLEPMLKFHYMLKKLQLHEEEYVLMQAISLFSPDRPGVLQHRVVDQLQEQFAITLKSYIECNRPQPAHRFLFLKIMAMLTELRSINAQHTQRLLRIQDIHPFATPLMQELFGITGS
Sequence of Retinoic acid receptor alpha (Homo sapiens) (P10276 whole entry, looked up, the tested form may be a part): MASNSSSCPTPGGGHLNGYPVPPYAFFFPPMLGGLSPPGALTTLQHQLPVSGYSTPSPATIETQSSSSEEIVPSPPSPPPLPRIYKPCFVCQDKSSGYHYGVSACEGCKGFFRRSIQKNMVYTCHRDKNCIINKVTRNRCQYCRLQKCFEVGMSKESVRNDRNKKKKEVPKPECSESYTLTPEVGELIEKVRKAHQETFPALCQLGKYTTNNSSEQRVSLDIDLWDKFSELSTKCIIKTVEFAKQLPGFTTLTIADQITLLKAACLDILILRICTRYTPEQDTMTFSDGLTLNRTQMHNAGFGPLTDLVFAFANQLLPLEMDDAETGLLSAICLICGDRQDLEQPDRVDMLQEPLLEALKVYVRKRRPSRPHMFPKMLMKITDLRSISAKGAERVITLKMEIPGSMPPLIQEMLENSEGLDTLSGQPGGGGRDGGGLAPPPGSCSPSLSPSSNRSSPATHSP
Sequence of human RAR-related Orphan Receptor beta (RORb), RORB (gene 6096) (Q92753 whole entry, looked up, the tested form may be a part): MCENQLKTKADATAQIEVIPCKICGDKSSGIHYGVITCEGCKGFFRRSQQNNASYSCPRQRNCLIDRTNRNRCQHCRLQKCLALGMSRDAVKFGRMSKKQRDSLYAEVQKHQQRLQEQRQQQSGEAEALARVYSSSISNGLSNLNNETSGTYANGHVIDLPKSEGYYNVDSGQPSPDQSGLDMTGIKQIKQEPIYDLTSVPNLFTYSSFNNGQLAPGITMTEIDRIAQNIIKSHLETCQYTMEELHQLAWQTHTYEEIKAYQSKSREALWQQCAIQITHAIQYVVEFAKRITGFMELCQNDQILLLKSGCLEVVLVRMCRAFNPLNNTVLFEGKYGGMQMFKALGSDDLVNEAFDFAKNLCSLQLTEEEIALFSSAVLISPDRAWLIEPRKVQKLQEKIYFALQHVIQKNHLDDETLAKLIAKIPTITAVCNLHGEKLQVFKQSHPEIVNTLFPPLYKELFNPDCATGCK
Sequence of human Peroxisome Proliferator-activated Receptor delta (PPARd), PPARD (gene 5467) (Q03181 whole entry, looked up, the tested form may be a part): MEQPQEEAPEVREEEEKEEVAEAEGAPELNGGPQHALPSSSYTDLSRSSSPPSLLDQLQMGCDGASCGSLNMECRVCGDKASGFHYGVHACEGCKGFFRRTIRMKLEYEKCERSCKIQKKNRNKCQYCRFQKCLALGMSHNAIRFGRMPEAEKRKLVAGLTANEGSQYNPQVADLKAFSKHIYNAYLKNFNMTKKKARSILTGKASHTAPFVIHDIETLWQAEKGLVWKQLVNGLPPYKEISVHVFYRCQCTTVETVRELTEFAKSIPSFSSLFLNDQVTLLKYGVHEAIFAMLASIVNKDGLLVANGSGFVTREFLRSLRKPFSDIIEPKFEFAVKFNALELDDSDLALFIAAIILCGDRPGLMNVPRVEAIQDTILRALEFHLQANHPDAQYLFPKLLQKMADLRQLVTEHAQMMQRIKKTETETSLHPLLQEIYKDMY
Sequence of Myc proto-oncogene protein (Homo sapiens) (P01106 whole entry, looked up): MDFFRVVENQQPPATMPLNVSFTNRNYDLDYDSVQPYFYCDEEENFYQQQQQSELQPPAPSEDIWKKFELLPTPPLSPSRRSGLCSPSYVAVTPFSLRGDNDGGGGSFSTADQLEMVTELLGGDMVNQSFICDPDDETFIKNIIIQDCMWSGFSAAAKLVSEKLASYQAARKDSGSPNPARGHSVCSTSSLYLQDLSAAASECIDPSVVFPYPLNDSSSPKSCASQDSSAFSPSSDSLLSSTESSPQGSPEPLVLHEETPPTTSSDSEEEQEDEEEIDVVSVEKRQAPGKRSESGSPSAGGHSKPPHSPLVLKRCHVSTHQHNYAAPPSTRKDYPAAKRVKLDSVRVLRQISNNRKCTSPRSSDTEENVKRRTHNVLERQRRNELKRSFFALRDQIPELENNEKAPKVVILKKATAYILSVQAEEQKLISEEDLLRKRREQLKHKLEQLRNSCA
Sequence of human Peroxisome Proliferator-activated Receptor alpha (PPARa), PPARA (gene 5465) (Q07869 whole entry, looked up, the tested form may be a part): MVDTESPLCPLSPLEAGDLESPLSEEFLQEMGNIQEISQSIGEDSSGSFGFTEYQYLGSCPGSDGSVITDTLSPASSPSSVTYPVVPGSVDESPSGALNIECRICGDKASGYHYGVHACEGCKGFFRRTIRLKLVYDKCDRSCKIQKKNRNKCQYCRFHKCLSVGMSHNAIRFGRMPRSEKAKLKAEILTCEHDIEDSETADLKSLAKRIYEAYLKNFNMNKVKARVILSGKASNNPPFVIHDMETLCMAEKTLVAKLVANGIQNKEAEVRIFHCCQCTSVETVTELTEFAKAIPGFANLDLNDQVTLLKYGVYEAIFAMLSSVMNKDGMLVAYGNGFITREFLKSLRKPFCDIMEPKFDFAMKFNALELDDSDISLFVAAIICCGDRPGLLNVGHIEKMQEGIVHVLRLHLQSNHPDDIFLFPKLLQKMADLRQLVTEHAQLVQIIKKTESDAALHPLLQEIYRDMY
Sequence of human Retinoic Acid Receptor beta (RARb), RARB (gene 5915) (P10826 whole entry, looked up, the tested form may be a part): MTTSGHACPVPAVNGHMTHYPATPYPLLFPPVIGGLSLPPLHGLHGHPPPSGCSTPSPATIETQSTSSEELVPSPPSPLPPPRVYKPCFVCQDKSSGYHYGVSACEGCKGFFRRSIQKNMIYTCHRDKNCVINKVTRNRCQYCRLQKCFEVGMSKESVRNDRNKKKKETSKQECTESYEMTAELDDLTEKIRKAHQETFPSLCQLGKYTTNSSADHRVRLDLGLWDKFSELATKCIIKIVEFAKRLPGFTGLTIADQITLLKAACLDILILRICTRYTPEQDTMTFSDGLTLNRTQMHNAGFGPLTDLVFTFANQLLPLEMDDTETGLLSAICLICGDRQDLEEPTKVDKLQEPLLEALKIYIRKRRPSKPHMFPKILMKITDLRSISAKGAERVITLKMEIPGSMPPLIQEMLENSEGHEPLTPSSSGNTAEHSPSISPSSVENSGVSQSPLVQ
Sequence of human Retinoic Acid Receptor gamma (RARg), RARG (gene 5916) (P13631 whole entry, looked up, the tested form may be a part): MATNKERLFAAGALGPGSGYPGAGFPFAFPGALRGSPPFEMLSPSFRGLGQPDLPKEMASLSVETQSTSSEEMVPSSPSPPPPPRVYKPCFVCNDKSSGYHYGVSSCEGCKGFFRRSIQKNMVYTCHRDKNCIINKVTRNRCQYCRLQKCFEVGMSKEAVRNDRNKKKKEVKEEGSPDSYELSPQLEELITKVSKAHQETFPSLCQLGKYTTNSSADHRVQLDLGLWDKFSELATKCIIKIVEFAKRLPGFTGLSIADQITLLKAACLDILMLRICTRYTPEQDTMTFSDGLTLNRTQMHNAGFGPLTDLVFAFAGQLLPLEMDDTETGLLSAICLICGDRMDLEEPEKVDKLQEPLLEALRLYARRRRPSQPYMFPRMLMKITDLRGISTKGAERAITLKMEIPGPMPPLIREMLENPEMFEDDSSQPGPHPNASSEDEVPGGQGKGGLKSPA

A word on the AC50: it is the concentration at which the activity in the assay is half-maximal. Take `C=C(C)[C@@H]1CCC2=CCC[C@@H](C)[C@]2(C)C1`: the call in [1], in experiment [2], in experiment [3], in [4], in experiment [5] and in experiment [6] was inactive. The AC50 in experiment [7] was 2.72 µM (active).
Take `C=C(C)CCO`: the molecule was called inactive in [1], in [2], in [3], in [4], in experiment [5] and in experiment [8]. The result in experiment [9], in experiment [7], in experiment [10] and in experiment [11] was inactive.
As for `O=C(OCC1CCC2OC2C1)C1CCC2OC2C1` (stereo unspecified), the result in [1], in experiment [2], in experiment [12], in experiment [4] and in experiment [5] was inactive.
For `CCc1nccnc1C`, the outcome in experiment [1], in experiment [2], in experiment [3], in experiment [4], in [5] and in experiment [13] was inactive. Also, the result in experiment [8], in experiment [6], in experiment [7] and in experiment [11] was inactive.
With `CCCCCCCCCCOC(C)=O`, the molecule was classed as inactive in experiment [1], in experiment [2], in experiment [3], in experiment [4], in [5] and in experiment [13]. In addition, the molecule was classed as inactive in experiment [6], in experiment [7] and in [11].
As for `CCCCCc1ccc(Cl)cc1`, the outcome in [1], in experiment [2], in experiment [4] and in [5] was inactive. The AC50 in [12] is 120 µM (active).
With `CCCCCCCCc1ccc(Nc2ccc(CCCCCCCC)cc2)cc1`, the call in experiment [1], in experiment [2], in [3], in experiment [5], in [14] and in experiment [15] was inactive. For the same molecule, the result in experiment [16], in [17], in [18], in experiment [8], in experiment [9] and in experiment [19] was inactive. The molecule was classed as inactive in experiment [10].
With `CCC(C)C=O` (stereo unspecified), the result in [1], in [2], in experiment [3], in experiment [4], in experiment [5] and in experiment [13] was inactive. Moreover, the molecule was classed as inactive in [20], in [7] and in [11].
Consider `CC(C)C(=O)C(C)C`, for which the molecule was classed as inactive in [1], in experiment [2], in experiment [5], in experiment [14], in experiment [15] and in experiment [16]. In addition, the result in experiment [17], in [20], in [18] and in experiment [19] was inactive. Further, the results for the AC50 in [12], in [4] and in [6] were 27.1 µM (active), 29.2 µM (active) and 6.38 µM (active), respectively.
Take `CCCc1ccc(OC)cc1`: the result in [1], in [2], in experiment [3], in experiment [4], in experiment [13] and in experiment [8] was inactive. In addition, the call in experiment [6] and in [11] was inactive.
For the molecule `CC(C)COC(=O)C=Cc1ccccc1`, the outcome in [1], in [2], in [3], in experiment [4], in [5] and in experiment [13] was inactive. Also, the result in [20] and in experiment [11] was inactive. Moreover, in experiment [7], the AC50 was 29.4 µM (active).
Consider `CCCCCCOc1cc(C)c(O)c(C)c1C`, for which the molecule was classed as inactive in [1], in experiment [2], in experiment [5], in experiment [20], in experiment [8] and in experiment [9]. In addition, the result in experiment [7] and in experiment [10] was inactive. For the same molecule, the AC50 in [3] was 16.5 µM (active); in [6], 11.1 µM (active).
Take `CCCC(C)CCC(C)=O` (stereo unspecified): the outcome in experiment [1], in experiment [2], in experiment [12], in experiment [4], in experiment [5] and in experiment [13] was inactive. For the same molecule, the call in experiment [20], in experiment [8], in experiment [9], in experiment [6], in experiment [7] and in experiment [10] was inactive. The molecule was classed as inactive in experiment [11].
